# Laboratory results published in PubChem BioAssay.
# Assay: HepG2 liver cancer cell viability effects, profiling panel, resazurin fluorescence, 24 h, PK04 Diversity Set (AID 1172); note: test concentration not given here
# Settings: higher = more signal
row,Structure (SMILES),z-score
1,CC1CC/C=C\[C@H]2OC34C=CCN(c5ccc6ccccc6c5)C(=O)[C@H]3N(CCCCCO)C(=O)[C@@H]4C2C(=O)O1 (stereo not given in full),-0.304
2,CN1C(=O)C2C=CC(C(O)C(C)(C)C)N(Nc3ccccc3)C2C1=O (stereo not given),-0.376
3,Cc1ccc(S[C@]2(C(=O)NCCCN(C)C)CC(=O)N(Cc3ccccc3)[C@@H]2c2ccc(CO)cc2)cc1,-0.519
4,O=C1O[C@H](c2ccccc2)[C@H](c2ccccc2)N2[C@H]1[C@@H](C(=O)NC[C@H](O)c1ccccc1)[C@]1(C(=O)Nc3ccc(C#CC4=CCCCC4)cc31)[C@H]2c1ccc(O)cc1,-0.654
5,O=C(CS)NCCCCCNC(=O)[C@H]1C[C@H]2C(=O)N[C@@H](Cc3ccccc3)C(=O)N2[C@H]1c1cccc(OCCO)c1,0.219
6,CCCC[C@H]1OB(O)C[C@H]2C1=C(COc1ccccc1)C[C@H]1C(=O)N(Cc3ccccc3)C(=O)[C@H]12,0.552
7,O=c1cccc(-c2cccc3ccccc23)o1,-0.0368
8,CCCCCN1CC=CC23O[C@@H]4C=CCCOC(=O)C4[C@H]2C(=O)N(CCCO)[C@@H]3C1=O (stereo not given in full),0.457
9,CS(=O)(=O)CCOC(=O)C1=CC(c2ccc(CO)cc2)=CC(c2cccs2)N(Cc2cccc(OC(F)(F)F)c2)C=C1C(=O)OCCS(C)(=O)=O (stereo not given),-0.534
10,C#C[C@H](O[Si](C#CCCCCCC)(C(C)C)C(C)C)c1ccccc1,0.465
11,COc1ccc([Si](C)(C)[C@@H]2[C@@H](CCO)O[C@]3(C(=O)N(Cc4ccccc4)c4ccc(N(C=O)c5ccccc5)cc43)[C@H]2C)cc1,-0.131
12,C=C(COC)C(=O)CC[C@H](OC(=O)c1cccnc1)c1ccccc1OCCO,-0.577
13,C=CCC(OC(C)=O)[C@@H]1[C@@H](N(Cc2cc3ccccc3o2)C(=O)c2ccc(C)cc2)c2cc(OCCCO)ccc2N1C(=O)c1ccc(-c2ccccc2)cc1 (stereo not given in full),0.419
14,NC(=O)[C@]1(Cc2ccccc2)N=C(c2ccc(OCCCO)cc2)O[C@@H]1c1ccccc1,-0.3
15,[N-]=[N+]=NCc1ccccc1C[C@]1(C(=O)NCCN2CCOCC2)N=C(c2ccc(OCCCO)cc2)O[C@H]1c1ccccc1CN=[N+]=[N-],0.0176
16,CCOC(=O)C1=CC[C@@H](c2cccc(Cl)c2)N(S(=O)(=O)c2ccc(C)cc2)[C@H]1c1ccc(C#N)cc1,0.697
17,O=c1cccc(-c2ccccc2)o1,0.123
18,CC(=O)NCCCC[C@@H]1NC(=O)[C@@H]2C[C@H](C(=O)NCc3ccc(F)cc3)[C@H](c3ccc(O)cc3)N2C1=O,-0.0579

row,Structure (SMILES),z-score
1,O=C1OCCC=C[C@H]2OC34C=CCN(c5ccc6ccccc6c5)C(=O)[C@H]3N(CCCCCCO)C(=O)[C@@H]4C12 (stereo not given in full),0.523
2,O=C1OCCC/C=C\[C@H]2OC34C=CCN(Cn5nnc6ccccc65)C(=O)[C@H]3N(CCCO)C(=O)[C@@H]4C12 (stereo not given in full),0.558
3,CC(C)OC(=O)C1=CCC(c2cccc(Cl)c2)O1 (stereo not given),0.195
4,O=C1[C@H]2C=C(Br)[C@H](C[C@@H]2OCCOCCO)[C@@]12CO2,-0.0029
5,O=c1cccc(-c2ccc3ccccc3c2)o1,-0.321
6,CCCCCCCCCCC(O)C1C=CC2C(=O)N(c3ccccc3)C(=O)C2N1Nc1ccc([N+](=O)[O-])cc1 (stereo not given),-0.573
7,CN1C(=O)C2C=CC(C(O)c3ccccc3)N(NC(=O)OC(C)(C)C)C2C1=O (stereo not given),-1.24
8,CN(C)CCCC[C@@H]1NC(=O)[C@@H]2C[C@H](C(=O)NCCCCCCN)[C@H](c3ccc(O)cc3)N2C1=O,-1.14
9,CCOC(=O)C[C@H]1[C@H](OC(=O)c2cc3ccccc3oc2=O)[C@@H](NC(=O)c2ccc3ccccc3c2)c2cc(OCCCO)ccc2N1C(=O)c1ccccc1,-0.438
10,COc1ccc([Si](C)(C)[C@@H]2[C@@H](CCO)O[C@]3(C(=O)N(Cc4ccc(N5C(=O)c6cccc7cccc5c67)cc4)c4ccccc43)[C@H]2C)cc1,-0.454
11,O=C(NCC(O)CO)[C@@]1(Cc2ccccc2)COC(c2ccc(OCCCO)cc2)=N1 (stereo not given in full),0.55
12,CC(C)(C)OC(=O)CC[C@]1(C(=O)NCC(O)CO)N=C(c2ccc(OCCCO)cc2)O[C@H]1c1ccccc1CN=[N+]=[N-] (stereo not given in full),-0.206
13,C=C(/C(=C/C[C@@H](OC(C)=O)c1ccc(CO)o1)c1cnc2ccccc2c1)C(C)C,-1.05
14,O=C1O[C@H](c2ccccc2)[C@H](c2ccccc2)N2[C@H]1[C@@H](C(=O)NC[C@H](O)c1ccccc1)[C@]1(C(=O)Nc3ccc(C#CC4(O)CCCCCC4)cc31)[C@H]2c1ccccc1OCCO,-2.48
15,O=C1C[C@@](C(=O)O)(c2ccc([N+](=O)[O-])cc2)[C@@H](c2ccc(CO)cc2I)N1C1CCCCC1,0.0536
16,COc1ccc(CCNC(=O)[C@@]2(C)c3ccccc3C(=O)N(Cc3ccccc3)[C@H]2c2ccc(CO)cc2)cc1,0.976
17,CC1CC/C=C\[C@H]2OC34C=CCN(Cn5nnc6ccccc65)C(=O)[C@H]3N(CCCO)C(=O)[C@@H]4C2C(=O)O1 (stereo not given in full),-0.0236
